Measurements taken from PMC12864922, “TDP-43 directly inhibits mRNA accumulation in neurites through modulation of mRNA stability”.
Over roughly 9,900 sequences, “r (bound/input frequency ratio)” has its median near 0.7; the highest 2% begin near 6.5. This excerpt belongs to a sample that is enriched for the highest values.

B1: ENSMUSG00000042529.105|Kcnj12 (ssRNA)
RNA: GGGAGUUCUACAGUCCGACGAUCGCUUCGAUAUCCGCAUGCUAAGGUCUGUUUUCUCCCUCACGUGGGCCAGGGCCUUAAGCGAGUUGUCAUGCUUAAGGAUGAAUCAGGCUGCUUGUGACCAUGUUAACGAUUCUAAUAAAGUGUCUGGAUGUCUCUUGGGGGUGGGGCCCACUAGGGUGAAUCUGGCUUGCUCUUCUGUUUGAUGUUGUUGUACCUCAGCUGCCUCAGGGCUGGGUUUAGACACCCCUUCCCCCACCCCCACUCCGUACUCCCUGUUGUGCUUCCCUUCCUAUUUAGUCCCCUCUUGCGGUCGCACUAGUGUGGAAUUCUCGGGUGUCAAGG
B2: ENSMUSG00000090935.77|Synj2bp (ssRNA)
RNA: GGGAGUUCUACAGUCCGACGAUCGCUUCGAUAUCCGCAUGCUACUUUGUCAGCAUAGGCAGGAGUCCUUUAGGAUUUCUGCCUAUCAGUAAAAGAAGUAUGUAACCCAAGUUCUACCUUCAGUGGAUUAAAGUUUCAUUAAGUGAAAAUGGAAAGAAAGUAGAAUUACUUGGUAAGAGGCCAAAUGAGGAUACAGAGGCUGAAGAAGAUUGAAAGGAGCUAGUGUAAACAAACAAACAAACAAACAAACAAAAAACCAAACCCCAAAACAAAAACAAAAACAAAACAAAAUUGGAGAAAGCAGCUCUUGCGGUCGCACUAGUGUGGAAUUCUCGGGUGUCAAGG
B3: ENSMUSG00000090935.604|Synj2bp|54:59 (ssRNA)
RNA: GGGAGUUCUACAGUCCGACGAUCGCUUCGAUAUCCGCAUGCUACUAAUAGACACUGUUUGCUUCAGUUGUUUUUGUUUCCUUUUCCUACAGUUUUCACACACGGUGAUUUCAUUUAAUUAAUUGGACAGUCUAGCCACAGGCAACAAAUAGAAAUAGUAUUUGUAAUUAUAGUCUAUGCCAGGGACUGUCUUAAACUGAUUAGUAACACUAUGACUUACCCUGAGAUCUAAGUAUUGCUAUAAAGAGACUGAAGAGGAGAGAAUAAAGUAUUUUCCUAGGACUACAUAGUUGGUAAAAGAGAACUCUUGCGGUCGCACUAGUGUGGAAUUCUCGGGUGUCAAGG
B4: ENSMUSG00000035279.10|Ssc5d|99:105 (ssRNA)
RNA: GGGAGUUCUACAGUCCGACGAUCGCUUCGAUAUCCGCAUGCUAAUGCCUUCAAACCACCCAGAAGCCAGACCUUACACUCAGCUUCAGACCACCUCACUCAAGGGCCAACCCCUAAUCACAACCCAGAUCCUUUUGGGCCAACACACACCCCAUUACCACCAGUAAGGGUCAUGGCUUGUGAGCCACCUGCCUUGGUGGAGCUGGUAGGUGCUGUGAGGGAGGUGGGUGACCAGCUGCAGAGACUGACCUGGGUCCUGGAGCAGGACCGGCAGGAGCGCCAAGUCCUGGCACUGGGCCUAGCCCUCUUGCGGUCGCACUAGUGUGGAAUUCUCGGGUGUCAAGG
B5: ENSMUSG00000031028.241|Tub (ssRNA)
RNA: GGGAGUUCUACAGUCCGACGAUCGCUUCGAUAUCCGCAUGCUAGGUUCUGGGGCUGGGCUUGGACACGCCCUCCAUUGGGAUGGCACCACUCAUCUGGUGGGCUUGGGAACUCCAAGCUCUUGCCUGUGUGCCAUCUGUGAGAAGCUUCUUGGAGCUGAGACACCAGAGGGAAGCAAAGAGCAUUUAGACAUUGCUUUUUGCUUUGAAAUAGAUAUGUUUGGAAACGCUAAGUAGAAGUUUAAAAAGUAGAGUCAUGUAGAGUCAUGCUUUGAAUAUGUGGGUCAUGCUUUAGAUAUGAAGAGCUCUUGCGGUCGCACUAGUGUGGAAUUCUCGGGUGUCAAGG
B6: ENSMUSG00000061578.211|Ksr2 (ssRNA)
RNA: GGGAGUUCUACAGUCCGACGAUCGCUUCGAUAUCCGCAUGCUAUGACACAAGAGGCAAAGCUGUCCCUAAGCAGAGAAUUAGCAGGGUUAGCCAGACAGCAAAAUCCAUGUAAACAUACAAAACCACCCCCCCUUUUUGAGUGGCCCUAUUGGAUGUACACACUAGGACCAAGCACGGGUCCAAAGCAGGAAGACUGAUUGACAGUAGUCACACUUCUAGAGAGAUGUACCCCAUGACACUUUCAAGUCUUUUCAGAACCUUCUCACCCCUUUGCAAAGCUCUUGCCGUCUGCACCCGGGACCCUCUUGCGGUCGCACUAGUGUGGAAUUCUCGGGUGUCAAGG
B7: ENSMUSG00000090935.117|Synj2bp (ssRNA)
RNA: GGGAGUUCUACAGUCCGACGAUCGCUUCGAUAUCCGCAUGCUAUUUGCCCUCACCAUGGUAGCAGUUUGGGCCUUCGUGAGAUACCGAAAGCAGCUUUGAAAUGCUUGCUGUCUUCCAGUGUGUCCAAUGAACUCUCUCUCUCACUCACCAUCUCUGACAUCCUCCCAUAUUCUUUCUCCUCCACAUAGCCAAUACAAGAUUUAAAGUGACUGCUUAUCACCCAAAACCCUGCUAUUCAAAAUCUCCUAUUCUAAUGGAAGAGUACAGGGGUUAUUUGAAGAAAAGCUGUGGUGGUGUGUGUGCUCUUGCGGUCGCACUAGUGUGGAAUUCUCGGGUGUCAAGG
B8: ENSMUSG00000061578.735|Ksr2 (ssRNA)
RNA: GGGAGUUCUACAGUCCGACGAUCGCUUCGAUAUCCGCAUGCUAUGUAUCAAGACCUUGGAGUUGUCUAAGGCUGUGGGUUUUAAAUACCUGCUGCAGGCCUCCCAUCUCUGGCUCUUUGUUUCCACUCUGGCCCAAGUUUGAGUCUCCAUAUGGGCCCUUCCUGUCCUCAUGCCCUGCCUGUCUUCAUUCCACCCAUCCACCCUCCUAAGGAUUGGUCUUGUUCCGAGAGUGAUCCUGGUAACGCCAAGCCUCCCUCUGCCCCUGUGUUGGCUUCUGUGACGGACUACCACACACCAAGAGGUCUCUUGCGGUCGCACUAGUGUGGAAUUCUCGGGUGUCAAGG
B9: ENSMUSG00000029028.148|Lrrc47 (ssRNA)
RNA: GGGAGUUCUACAGUCCGACGAUCGCUUCGAUAUCCGCAUGCUAUUGAGAACAUCAUGUUGUGAGUGUAAUCUUCUUAGAGCUUGUUUCCAGGCACCGUGCUGCCGCCAUGCUCCCAGGGCAGCAUCUGCCUUCCACGGCUGUGCUUGGAACUGUAGUGCUGGUCGUUGUUGGCACAUCUGCGCCUUGGCCAAGGAAGUUAUCUAUGUCCGUGUAGUCCUUUGUAGUCAGACAGAUGCUUCGUGGACUGUGCCUCACACAUGGCCCUGCAGGCUCCAUGUCAGCGUGUCCCACUAUUCAUGUCCCUCUUGCGGUCGCACUAGUGUGGAAUUCUCGGGUGUCAAGG

The binders below were run against TDP-43 (Homo sapiens, UniProt Q13148 1-414) (assay: RNA Bind-n-Seq with designed 260-mer pool; 25 mM Tris-HCl, 150 mM KCl, 3 mM MgCl2, BSA (printed 500 mg/mL), 20 units/mL SUPERase IN; pH not stated; 500 nM RNA pool, 1 h, 4 C; TDP-43 5, 50, 500 nM; high values mean tight binding). Settings: protein: recombinant; tags: SBP (GST cleaved off with PreScission; pGEX-GST-SBP).
How it was run: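 Binding (R) is the ratio of each oligo's mapped-read-normalized abundance in the bound fraction to its abundance in the input. To obtain it, SBP-tagged recombinant TDP-43 (5, 50 or 500 nM) on streptavidin beads was incubated with 500 nM of an in vitro-transcribed 260-nt 3′ UTR oligo pool for 1 h at 4 °C in 25 mM Tris-HCl, 150 mM KCl, 3 mM MgCl2, BSA and SUPERase IN. The RNA retained after washing was released with biotin, then reverse transcribed, amplified by PCR and sequenced.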

Sequence of TDP-43 (Q13148 whole entry): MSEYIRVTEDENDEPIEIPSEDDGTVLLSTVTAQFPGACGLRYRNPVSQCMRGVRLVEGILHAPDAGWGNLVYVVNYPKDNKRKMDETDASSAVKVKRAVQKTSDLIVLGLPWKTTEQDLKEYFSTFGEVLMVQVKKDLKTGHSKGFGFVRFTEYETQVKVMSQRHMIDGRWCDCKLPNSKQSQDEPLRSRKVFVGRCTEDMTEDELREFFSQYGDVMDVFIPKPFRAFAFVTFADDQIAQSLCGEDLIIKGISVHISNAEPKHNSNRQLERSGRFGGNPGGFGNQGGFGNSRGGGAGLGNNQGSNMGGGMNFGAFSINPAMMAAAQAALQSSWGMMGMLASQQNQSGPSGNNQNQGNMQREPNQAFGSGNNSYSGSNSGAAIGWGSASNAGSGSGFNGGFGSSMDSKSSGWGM

Q: How did the binding signal turn out when B1 was run?
A: 3.16 R (bound/input frequency ratio)

Q: With B2 as the binder, how does the binding signal read?
A: 0.858 R (bound/input frequency ratio)

Q: How did the binding signal turn out when B3 was run?
A: 0.0675 R (bound/input frequency ratio)

Q: For B4, which binding signal is on record?
A: 1.24 R (bound/input frequency ratio)

Q: With B5 as the binder, how does the binding signal read?
A: 0.949 R (bound/input frequency ratio)

Q: B6 was tested. Which binding signal did it give?
A: 0.667 R (bound/input frequency ratio)

Q: With B7 as the binder, how does the binding signal read?
A: 1.43 R (bound/input frequency ratio)

Q: Which binding signal does the source give for B8 here?
A: 1.36 R (bound/input frequency ratio)

Q: Which binding signal does the source give for B9 here?
A: 1.13 R (bound/input frequency ratio)
